Source: PubChem
DT40 TDP1 CPT: qHTS for Inhibitors of human tyrosyl-DNA phosphodiesterase 1 (TDP1): qHTS in cells in presence of CPT. chicken DT40 Tdp1-/-;hTDP1 cells + 20 nM CPT, ATP luminescence, 48 h. 12% of 420,000 active. Potency, µM (series often up to 46.2 µM), without a hit: at the highest dose activity change, negative = growth inhibition, hits mostly inhibitors; note: potency is the fitted concentration of half-maximal effect; % is set by controls: 0 for no effect and ±100 for the full control effect; nearly all actives have a fitted effect of over 55% in size
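Chicken DT40 Tdp1-/- cells stably complemented with human TDP1 were seeded at 400 cells/well in medium containing 20 nM camptothecin, exposed to pin-transferred compounds, and grown at 37 °C for at least 48 hr. Viability was read as ATP luminescence.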
IL1B secr inh: qHTS for Inhibitors of Inflammasome Signaling: IL-1-beta AlphaLISA Primary Screen; THP-1 LPS/ATP IL-1B secretion, AlphaLISA, 16 h; hits give low values; activity change, % at 57.5 µM; 4.7% of 360,000 active; AID 743279, 2014; in the data active = activity change below about -50%; inconclusive = mostly about -30% to -49%; note: % is set by controls: 0 for no effect and ±100 for the full control effect
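Secreted IL-1B measured by AlphaLISA bead assay after 16 h compound exposure of THP-1 cells; compounds (final up to 57.5 uM) added 1 h before LPS (250 ng/mL) and ATP (1.25 mM) stimulation; lower signal means less secretion.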
TGFb SMAD3 inh: qHTS for Inhibitors of TGF-b; HepG2 CAGA-GFP TGF-b/SMAD3 reporter, GFP fluorescence, 18 h; TGF-beta stimulated, 500 pg/mL final; Potency, µM (titrated, usually from 46.1 µM), for inactives: at the top dose activity, negative = inhibition, actives largely listed as inhibitors; 1.2% of 410,000 active; note: potency is the fitted concentration of half-maximal effect; % is set by controls: 0 for no effect and ±100 for the full control effect; nearly all actives have a fitted effect of over 65% in size
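HEPG2 CAGA-GFP reporter cells (1000/well, DMEM with 1% FBS) received compounds, then recombinant TGF-beta at 500 pg/mL final for 18 hours at 37 degrees C. Per-cell GFP summed per well was normalised to unstimulated and stimulated DMSO controls before curve fitting.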
DT40 TDP1 no CPT: qHTS for Inhibitors of human tyrosyl-DNA phosphodiesterase 1 (TDP1): qHTS in cells in absence of CPT; DT40 Tdp1-/- hTDP1 cells, no CPT, ATP luminescence, 48 h; AID 686978, 2013; 15% of 420,000 active; Potency, µM (highest dose often 46.2 µM), inactives show at the top dose activity change, negative = growth inhibition, hits mostly inhibitors; note: potency is the fitted concentration of half-maximal effect; % is set by controls: 0 for no effect and ±100 for the full control effect; nearly all actives have a fitted effect of over 55% in size
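Stably hTDP1-transfected Tdp1-null chicken DT40 cells were treated with library compounds minus camptothecin and grown for at least 48 hr at 37 °C, after which cellular ATP was quantified by luminescence.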
TDP1 block: qHTS Assay for Inhibitors of Tyrosyl-DNA Phosphodiesterase (TDP1) | Potency, µM (highest dose often 130 µM), for the others: top-dose activity change, negative = inhibition, actives largely listed as inhibitors | recombinant TDP1, AlphaScreen DNA substrate cleavage | 0.28% of 350,000 active | AID 485290, 2010 | Tyrosyl-DNA phosphodiesterase 1 (Homo sapiens), Q9NUW8; note: potency is the fitted concentration of half-maximal effect; % is set by controls: 0 for no effect and ±100 for the full control effect; nearly all actives have a fitted effect of over 40% in size
Target sequence (Q9NUW8 whole entry, looked up): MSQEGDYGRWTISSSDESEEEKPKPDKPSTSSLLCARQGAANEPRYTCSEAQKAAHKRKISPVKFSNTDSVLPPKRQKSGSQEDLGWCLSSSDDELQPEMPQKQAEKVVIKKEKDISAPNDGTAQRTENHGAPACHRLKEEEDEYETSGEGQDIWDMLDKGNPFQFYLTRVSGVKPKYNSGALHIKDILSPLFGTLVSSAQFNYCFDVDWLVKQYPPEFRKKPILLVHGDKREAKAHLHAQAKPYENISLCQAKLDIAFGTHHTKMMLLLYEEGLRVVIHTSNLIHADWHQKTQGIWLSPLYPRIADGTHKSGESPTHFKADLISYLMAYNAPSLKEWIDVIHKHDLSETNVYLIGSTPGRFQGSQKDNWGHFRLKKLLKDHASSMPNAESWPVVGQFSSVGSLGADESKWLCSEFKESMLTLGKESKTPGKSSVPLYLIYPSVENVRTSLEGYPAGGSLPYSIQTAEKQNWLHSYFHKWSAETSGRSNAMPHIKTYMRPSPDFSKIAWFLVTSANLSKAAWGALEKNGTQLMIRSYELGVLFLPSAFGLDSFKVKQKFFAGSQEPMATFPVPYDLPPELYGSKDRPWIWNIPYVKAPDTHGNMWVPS
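Signal: AlphaScreen proximity between streptavidin donor and anti-FITC acceptor beads on intact substrate. Reaction: Tdp1 1 nM, substrate 15 nM final, 5 min RT after 15 min compound preincubation.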
HepG2 viability: qHTS for Inhibitors of TGF-b: Cytotox Counterscreen. HepG2 CAGA-GFP viability, ATP luminescence, 18 h. Potency, µM (series often up to 46.1 µM), inactives show at the top dose activity change, negative = cytotoxicity, usual class: cytotoxic. 0.76% of 410,000 active; note: potency is the fitted concentration of half-maximal effect
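CellTiter-Glo luminescence gave cytotoxicity after 18 hours at 37 degrees C. The cells were HepG2 CAGA-GFP in 1% FBS DMEM, stimulated with 500 pg/mL TGF-beta after compound addition. %Activity was normalised to no-cell wells (complete cell-killing) and DMSO (no toxicity), and curves were fitted and classified.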
Numbers without * were called inactive; [ ] = another dose, or the depositor's remark. An excerpt weighted towards active compounds, which were near 18% of everything screened. Unless noted, calls come from the whole dose curve; as a rule, active = well fitted curve in the direction sought with a large enough effect; inconclusive = small, poorly fitted or top-dose-only effect, or another doubt; inactive = no such curve, though single readings can be large; an effect the other way counts as inactive or inconclusive.

How did Cc1cc(C)cc(NC(=O)COC(=O)CC2CCCC2)c1 do in these assays?
DT40 TDP1 CPT: 7%; IL1B secr inh: -7; TGFb SMAD3 inh: -1%; DT40 TDP1 no CPT: -4%; TDP1 block: -6%[56.1 µM]; HepG2 viability: -10%

How did Nc1ccc(N=Nc2ccccc2)c2ccccc12 do in these assays?
DT40 TDP1 CPT: 32%; IL1B secr inh: 25; TGFb SMAD3 inh: 2%; DT40 TDP1 no CPT: 3%; TDP1 block: 11%; HepG2 viability: 1%

Results for CC(C)n1c(N2CCN(C(=O)N3CCCCC3)CC2)nc2ccccc21 ?
DT40 TDP1 CPT: 13µM*; IL1B secr inh: 13; TGFb SMAD3 inh: 0%; DT40 TDP1 no CPT: inconclusive; TDP1 block: 0%; HepG2 viability: 25%

What do the screens show for `CCCCS(=O)(=O)c1sc2nc3c(cc2c1N)CCCC3`?
DT40 TDP1 CPT: 12µM*; IL1B secr inh: -15; TGFb SMAD3 inh: -21%; DT40 TDP1 no CPT: 23µM*; TDP1 block: -4%; HepG2 viability: -27%

What do the screens show for `CN(C)c1ccc(CNC(=O)C2CCN(C(=O)c3ccc(-n4ccc5ccccc54)s3)CC2)cc1`?
DT40 TDP1 CPT: 21µM*; TGFb SMAD3 inh: inconclusive; DT40 TDP1 no CPT: 21µM*; TDP1 block: 13%; HepG2 viability: -39%

How did c1ccc(C2[C@H]3CN(CC4CCCCC4)[C@H](c4ccccc4)C34CC2(c2cccnc2)C4)cc1 (stereo partly drawn) do in these assays?
DT40 TDP1 CPT: 23µM*; IL1B secr inh: -1; TGFb SMAD3 inh: -17%; DT40 TDP1 no CPT: 18µM*; TDP1 block: 9%; HepG2 viability: -14%

What do the screens show for `Cc1cc(C)n(-c2cc(C(C)(C)C)nc3c(-c4ccccc4)cnn23)n1`?
DT40 TDP1 CPT: -21%; TGFb SMAD3 inh: -28%; DT40 TDP1 no CPT: inconclusive; TDP1 block: -1%; HepG2 viability: 0%

What do the screens show for `Cc1ccc(-c2nnc(N3CCCCC3)c3ccccc23)cc1S(=O)(=O)N(C)C`?
DT40 TDP1 CPT: 23µM*; IL1B secr inh: -57*; TGFb SMAD3 inh: -2%; DT40 TDP1 no CPT: inconclusive; TDP1 block: 4%; HepG2 viability: 4%

Results for O=C(NCC1CCCO1)c1cccc(Oc2ccc([N+](=O)[O-])cc2Cl)c1 (stereo not drawn) ?
DT40 TDP1 CPT: inconclusive; IL1B secr inh: 6; TGFb SMAD3 inh: 9%; DT40 TDP1 no CPT: 21µM*; TDP1 block: 3%; HepG2 viability: -14%

What do the screens show for `NC(=O)c1c(NC(=O)Cc2ccccc2)sc2c1CCN(Cc1ccccc1)C2`?
DT40 TDP1 CPT: 12µM*; IL1B secr inh: -24; TGFb SMAD3 inh: -2%; DT40 TDP1 no CPT: 13µM*; HepG2 viability: -15%

Results for N#Cc1cccc(-c2nc(NCc3cccnc3)c3ccccc3n2)c1 ?
DT40 TDP1 CPT: 2%; DT40 TDP1 no CPT: -29%

How did Cc1ccc(C)c(NC(=O)CN2C(=O)CSc3nc(C)cc(C)c32)c1 do in these assays?
DT40 TDP1 CPT: -7%; TGFb SMAD3 inh: -25%; DT40 TDP1 no CPT: -22%; TDP1 block: 3%; HepG2 viability: -1%

How did O=C(Nc1ccc(F)cc1)N1CCCN(c2ccc(C(F)(F)F)cn2)CC1 do in these assays?
DT40 TDP1 CPT: inconclusive; IL1B secr inh: -14; TGFb SMAD3 inh: -2%; DT40 TDP1 no CPT: inconclusive; TDP1 block: 7%; HepG2 viability: 3%

How did CCOC(=O)c1ccc(N2CCN(C(=O)c3ccccc3)CC2)c(NC(=O)c2ccco2)c1 do in these assays?
DT40 TDP1 CPT: -24%; IL1B secr inh: 8; TGFb SMAD3 inh: -29%; DT40 TDP1 no CPT: inconclusive; TDP1 block: 8%; HepG2 viability: -6%

How did Cc1cccc(OCC(=O)NCCCNC(=O)c2ccncc2)c1 do in these assays?
DT40 TDP1 CPT: 6%; IL1B secr inh: 1; TGFb SMAD3 inh: 8%; DT40 TDP1 no CPT: -25%; TDP1 block: 2%; HepG2 viability: 3%

What do the screens show for `CCOc1ccc(NC(=O)C2CCN(S(=O)(=O)c3ccc4c(c3)CC(C)N4C(C)=O)CC2)cc1` (stereo not drawn)?
DT40 TDP1 CPT: inconclusive; IL1B secr inh: 52; TGFb SMAD3 inh: -29%; DT40 TDP1 no CPT: inconclusive; TDP1 block: 0%; HepG2 viability: -16%

Results for CCOC(=O)c1c(N)n(-c2ccc(CC)cc2)c2nc3ccccc3nc12 ?
DT40 TDP1 CPT: 23µM*; TGFb SMAD3 inh: -8%; DT40 TDP1 no CPT: inconclusive; HepG2 viability: -31%

Results for O=c1c2ccccc2nnn1CSc1nnc(COc2ccc(Cl)cc2)n1Cc1ccco1 ?
DT40 TDP1 CPT: 23µM*; IL1B secr inh: -30; TGFb SMAD3 inh: 15%; DT40 TDP1 no CPT: 21µM*; TDP1 block: 6%; HepG2 viability: -2%

Results for Cc1cc(C)cc(NC(=O)C(=O)NCC(c2cccnc2)N2CCOCC2)c1 (stereo not drawn) ?
DT40 TDP1 CPT: -1%; TGFb SMAD3 inh: -11%; DT40 TDP1 no CPT: -25%; TDP1 block: 4%; HepG2 viability: -1%

What do the screens show for `O=C(Nc1ccc(Br)cc1F)c1cnn2c1NC(=C1CC1)C=C2C(F)F`?
DT40 TDP1 CPT: -15%; TGFb SMAD3 inh: 25%; DT40 TDP1 no CPT: -14%; HepG2 viability: 22%

Results for Cn1c(=O)c2c(nc(NCCCO)n2Cc2cccc(Br)c2)n(C)c1=O ?
DT40 TDP1 CPT: inconclusive; IL1B secr inh: 32; TGFb SMAD3 inh: -14%; DT40 TDP1 no CPT: inconclusive; TDP1 block: 3%; HepG2 viability: -18%

Results for CCOC(=O)C(C)Sc1nc2c(cnn2-c2ccc(F)cc2)c(=O)[nH]1 (stereo not drawn) ?
DT40 TDP1 CPT: 21µM*; IL1B secr inh: 75; TGFb SMAD3 inh: 0%; DT40 TDP1 no CPT: inconclusive; HepG2 viability: -2%

Results for Cn1cnnc1SCC(=O)Nc1ccc2nc(SCc3ccccc3Cl)sc2c1 ?
DT40 TDP1 CPT: 13%; IL1B secr inh: 20; TGFb SMAD3 inh: -1%; DT40 TDP1 no CPT: 2%; TDP1 block: 5%; HepG2 viability: -1%
